TLR4 MyD88 comp: inhibitors of TLR4-MyD88 association in cells, primary screen, cell-based, HeLa CL3-4, BLA complementation, FRET ratio; Toll-like receptor 4 (Homo sapiens) + Myeloid differentiation primary response protein …; HeLa CL3-4 TLR4/MyD88 BLA complementation; inhibition, % at 8.4 µM; actives 0.18% (n = 200,000); AID 861, 2007; in the data active = inhibition above about 25%;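 also: 0% = vehicle and 100% = reference inhibitor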
NOD2 RIPK2 PPI: NOD2-RIPK2 binding disruptors in cells, primary screen, fluorescence, CHO cells, BLA complementation | CCF4 ratio | inhibition, % at 4.98 µM | actives 0.38% (n = 360,000); in the data active = inhibition above about 21%;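 also: 0% = vehicle only and 100% = reference blocker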
Granule exo inh: LAMP-1 surface exposure blockers, TALL-104 cells – cell-based, flow cytometry, MLPCN library, primary screen; TALL-104 LAMP-1 surface exposure; cells stimulated with thapsigargin and PMA; inhibition, % at 10 µM; actives 0.66% (n = 360,000); AID 651702, 2012;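 active = inhibition above about 55%, limit read from the data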
ABHD5 PLIN5 PPI: ABHD5-PLIN5 interaction inhibitors, primary screen, cell lysate, split luciferase complementation, luminescence | Perilipin-5 (Homo sapiens) + 1-acylglycerol-3-phosphate O-acyltransferase ABHD5 (Homo … | Split G. princeps luciferase complementation, 4 h | inhibition, % at 4 µM | actives 0.78% (n = 360,000) | AID 602281, 2012;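 active = inhibition above the mean inhibition across every tested compound plus 3 SD, cut at about 22% in these data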;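 also: 0% = DMSO only wells and the 100% control is not disclosed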
Target sequence (Q00G26 whole entry, looked up): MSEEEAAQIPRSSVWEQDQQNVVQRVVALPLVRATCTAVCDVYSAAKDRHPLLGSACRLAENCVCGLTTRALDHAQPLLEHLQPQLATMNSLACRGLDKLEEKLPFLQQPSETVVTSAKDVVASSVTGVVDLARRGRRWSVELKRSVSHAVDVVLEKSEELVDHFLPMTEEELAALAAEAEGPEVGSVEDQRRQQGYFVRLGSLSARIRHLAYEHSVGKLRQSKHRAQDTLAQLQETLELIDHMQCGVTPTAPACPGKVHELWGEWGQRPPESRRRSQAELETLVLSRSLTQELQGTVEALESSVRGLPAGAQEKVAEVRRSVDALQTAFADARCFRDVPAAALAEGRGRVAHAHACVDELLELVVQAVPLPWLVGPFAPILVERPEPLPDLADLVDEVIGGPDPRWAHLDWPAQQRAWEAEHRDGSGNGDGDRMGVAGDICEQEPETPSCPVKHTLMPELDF
Target sequence (Q8WTS1 whole entry, looked up): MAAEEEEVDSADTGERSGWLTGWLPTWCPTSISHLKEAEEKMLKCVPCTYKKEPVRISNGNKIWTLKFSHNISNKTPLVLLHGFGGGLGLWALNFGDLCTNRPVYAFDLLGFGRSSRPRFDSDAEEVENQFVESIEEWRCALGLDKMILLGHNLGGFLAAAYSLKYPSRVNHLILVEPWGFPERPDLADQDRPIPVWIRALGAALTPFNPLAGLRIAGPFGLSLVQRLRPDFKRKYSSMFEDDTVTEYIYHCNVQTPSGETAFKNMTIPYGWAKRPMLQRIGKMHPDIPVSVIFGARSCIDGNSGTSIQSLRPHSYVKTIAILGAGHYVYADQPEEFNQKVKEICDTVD
B2AR ag: beta2AR agonists driving receptor internalization, primary screen, cell-based, FAP fluorogen, flow cytometry | response, % (no concentration beside the values) | Beta-2 adrenergic receptor (Homo sapiens), P07550 | Am2.2-beta2AR cells | actives 0.43% (n = 340,000);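 active = response above a set limit, near 3 SD of response in nonfluorescent compounds, cut at about 42% in these data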
TLR9-MyD88 block: inhibitors of TLR9-MyD88 association in cells, primary screen, cell-based, CHO, BLA complementation, fluorescence. Toll-like receptor 9 (Homo sapiens) + Myeloid differentiation primary response protein …. CCF4 FRET ratio. inhibition, % at 4.98 µM. actives 0.21% (n = 340,000). AID 504734, 2011;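 active = inhibition above the mean over all tested compounds plus 3 SD, cut at about 21% in these data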;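 also: 0% = DMSO only wells and 100% = clavulanate BLA inhibitor control wells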
Beta2AR ag CP1: beta2AR agonists via receptor internalization, confirmation, cell-based, FAP fluorogen, flow cytometry, single point, cherry pick 1 | shares compounds with B2AR ag | Am2.2-beta2AR cells, FAP surface receptor; stronger effect = lower value | percent response (surface receptor), % at 10 µM | actives 25% (n = 1,100) | AID 540358, 2011;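 active = surface receptor percent response at or below 58%, roughly 3 SD from nonfluorescent compounds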
FAP fluor counter: fluorescence artifact in beta-2AR agonist FAP counterscreen | shares compounds with B2AR ag | Am2.2 cells, FAP fluorogen flow cytometry; stronger effect = lower value | calls only at 10 µM | 1,100 tested, under 10 active | AID 588765;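 active = percent response below a set limit in fluorescence channel 1 and below 50% in channel 8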
Active calls of the source: *; i = inactive; . = not tested or not shown; ! = repeats disagree. A selection: hits, their analogues and other compounds. The true share with any hit is near 2%.

SMILES	TLR4 MyD88 comp	NOD2 RIPK2 PPI	Granule exo inh	ABHD5 PLIN5 PPI	B2AR ag	TLR9-MyD88 block	Beta2AR ag CP1	FAP fluor counter
Cc1cccc(C2=NN(c3ccc(Br)cc3)[C@@H](C(=O)N3CCOC3=O)[C@@H]2c2ccc(F)cc2)c1	-11.1	-0.8	-3.7	-18.3	10.0	-12.1	.	.
O=C(NCc1ccccc1)C(c1ccco1)N1CCN(c2ccccc2F)CC1 (configuration not stated)	.	1.6	6.8	-5.5	.	.	.	.
CCC(C)C(=O)Nc1cc(OC)c(OC)cc1C(=O)O (configuration not stated)	-3.5	-1.2	-3.0	0.3	2.0	2.6	.	.
O=C(c1[nH]c(C(F)(F)F)nc1-c1ccccc1)N1CCN(c2ncc(C(F)(F)F)cc2Cl)CC1	.	2.5	0.2	0.4	.	.	.	.
COc1ccc(C2/C=C\CN(C(=O)c3ccc(C)cc3)CC(=O)N2Cc2ccc(F)cc2)cc1 (configuration not stated)	.	8.6	17.0	-1.2	8.9	2.1	102.3	i
CCC(=O)N1COC[C@@H]1Cc1ccccc1	-4.2	-1.3	0.8	-7.7	-0.7	-1.2	106.5	i
CC1CCCN(C(C(=O)Nc2ccc3c(c2)OCO3)c2ccccc2)C1 (configuration not stated)	.	-5.9	-3.7	4.3	26.3	4.7	85.8	i
Cc1ccsc1-c1cc2nc(Nc3ccc(F)cc3)n(C)c(=O)c2s1	.	-13.0	-2.7	-0.7	.	.	.	.
O=C(CSc1ccc(Cl)cc1)Nc1ccccc1N1CCN(C(=O)c2ccccc2)CC1	5.4	0.2	6.7	-6.3	43.1*	5.4	64.7	i
CCN(CC)c1ccc(NC(=O)c2cc(OC)cc(OC)c2)c(C)c1	15.0	10.8	-1.8	-1.4	55.2*	15.3	77.9	i
CCCN(C)C1CN(Cc2cn(CCCC(=O)OC)nn2)S(=O)(=O)C1 (configuration not stated)	.	-3.8	1.5	-10.1	.	.	.	.
O=C1c2ccccc2NC(c2ccccc2O)N1c1ccc(F)cc1 (configuration not stated)	.	5.2	1.8	-1.9	3.6	10.4	.	.
CNc1cc(-c2ccc(O)cc2C)ncn1	.	-9.6	14.3	6.8	.	.	.	.
Cc1cc(NC(=O)/C(C#N)=C\c2ccc(-c3ccc(SC(F)F)cc3)o2)n(-c2ccccc2)n1	.	-2.8	-3.0	3.4	11.0	5.9	.	.
CN(c1cccc2cccnc12)S(=O)(=O)c1ccccc1	.	0.3	1.6	3.1	-2.1	-7.2	102.5	i
COc1ccc(S(=O)(=O)N(CCc2ccccc2)CC(=O)O)cc1	0.7	2.9	3.0	-1.3	51.2*	-9.6	101.8	i
O=C(c1ccccc1)n1c2ccccc2c(=O)n1-c1ccccc1CCl	.	-8.7	-0.7	4.2	.	.	.	.
Cc1[nH]c2ccccc2c1/C=N/NC(=O)c1cccc(Br)c1	.	-8.2	-13.1	-7.7	18.8	-4.6	.	.
CCOc1ccc(C2C=C(c3ccccc3)Nc3nnnn32)cc1 (configuration not stated)	4.4	1.2	3.4	0.0	-5.3	18.6	.	.
Cc1ccc(S(=O)(=O)N2CCOc3ccccc32)c(C)c1NS(C)(=O)=O	.	6.9	1.1	-13.7	2.6	2.8	.	.
Oc1ccc(C[C@@H]2CNCCN2CCc2cc(C(F)(F)F)cc(C(F)(F)F)c2)cc1	.	0.7	9.0	6.8	79.7*	-5.8	92.5	i
O=C(/C=C/c1cccc([N+](=O)[O-])c1)NCCSCc1ccc(Cl)cc1Cl	-3.8	-8.5	3.2	1.5	-6.5	1.6	.	.
S=C(Nc1ccccc1)Nc1nccs1	.	-17.3	-7.3	-6.6	-0.2	-6.0	94.0	i
O=C(N/N=C/c1ccc(N2CCOCC2)o1)c1ccccc1[N+](=O)[O-]	-5.1	-5.5	7.3	21.7	4.6	-7.5	.	.
CCOC(=O)CSC1=C(C#N)C(c2ccc(C)o2)CC(=O)N1 (configuration not stated)	-4.5	9.7	-1.9	3.3	52.1*	-5.7	73.2	i
SMILES	TLR4 MyD88 comp	NOD2 RIPK2 PPI	Granule exo inh	ABHD5 PLIN5 PPI	B2AR ag	TLR9-MyD88 block	Beta2AR ag CP1	FAP fluor counter
C[C@H]1CN([C@@H](C)CO)C(=O)CCCn2nncc2CO[C@H]1CN(C)S(=O)(=O)c1cccs1	.	-7.3	-4.8	5.3	.	-5.1	.	.
O=C(CNC(=O)N1CC(=O)Nc2ccccc21)Nc1ccccc1F	.	-5.7	7.1	-0.8	42.3*	-7.6	107.3	i
O=C1/C(=N/n2cnnc2)c2ccccc2N1Cc1ccccc1	-1.1	.	.	.	.	.	.	.
CCn1c(SCC(=O)N2CCCC2)nnc1-c1ccc(N)cc1	4.6	2.6	0.0	-3.0	86.0*	-3.7	6.8*	i
O=C(NCc1ccc(Cl)c(Cl)c1)c1cc(C2CCCCN2C(=O)c2cccs2)on1 (configuration not stated)	.	-8.7	5.2	-1.3	.	.	.	.
COc1ccc(CNCCC(c2ccc(OC(C)C)cc2)c2ccccc2OC)cc1OC (configuration not stated)	.	7.7	28.9	13.4	11.9	4.3	104.6	i
COc1ccc(CN(C)C[C@@H]2OCCCC[C@H](C)Oc3ccc(NC(=O)Nc4ccc(F)cc4)cc3C(=O)N([C@H](C)CO)C[C@H]2C)cc1	.	-10.5	-0.2	1.7	.	16.0	.	.
Fc1ccc(CNc2nc(-c3cccnc3)nc3ccccc23)cc1	.	5.0	6.5	-3.6	-18.1	0.5	161.1	i
O=C(c1ccccc1Cl)N1CCSCC1	.	-15.8	-4.2	-4.8	-0.2	7.5	.	.
CC1(C)Cc2c(C#N)c(N3CCCC3)nc(-c3ccco3)c2CO1	-16.2	-16.8	3.1	18.8	3.3	4.1	.	.
CC(=O)Nc1cccc(C(=O)/C=C/c2ccc(/C=C/C(=O)c3cccc(NC(C)=O)c3)cc2)c1	5.3	.	.	.	.	.	.	.
CC1=C(C(=O)N2CCCCCC2)CC(CC(=O)NC(c2ccccc2)c2ccccc2)C(=O)N1CCC1=CCCCC1 (configuration not stated)	.	-1.0	25.7	3.0	.	.	.	.
c1cncc(-c2nc(NCc3ccc4c(c3)OCO4)c3ccccc3n2)c1	.	2.5	-13.9	5.9	13.4	-4.3	155.1	i
CC(SC(=S)N(C)Cc1cccs1)C(=O)O (configuration not stated)	-4.5	4.1	1.4	-4.3	-0.5	-1.3	.	.

Source: PubChem
